Screens: PubChem BioAssay, National Center for Advancing Translational Sciences (NCATS)
Gal4-VP16 FLuc – VP16 counterscreen qHTS for inhibitors of ROR gamma transcriptional activity. Drosophila S2 Gal4-VP16 UAS-luciferase, luminescence, 20 h. Potency, µM (series often up to 53.6 µM), without a hit: top-dose activity, negative = inhibition, usual class: inhibitors. hit rate 3.5% among 310,000;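 note: Gal4-VP16 expression switched on by copper sulfate through the metallothionein promoter; nearly all actives have a fitted effect of over 50% in size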
TDP1 block – qHTS Assay for Inhibitors of Tyrosyl-DNA Phosphodiesterase (TDP1); Potency, µM (highest dose often 130 µM), without a hit: at the top dose activity change, negative = inhibition, most hits filed as inhibitors; hit rate 0.28% among 350,000; AID 485290, 2010; Tyrosyl-DNA phosphodiesterase 1 (Homo sapiens), Q9NUW8; recombinant TDP1, AlphaScreen DNA substrate cleavage; note: nearly all actives have a fitted effect of over 40% in size
Target sequence (Q9NUW8 whole entry, looked up): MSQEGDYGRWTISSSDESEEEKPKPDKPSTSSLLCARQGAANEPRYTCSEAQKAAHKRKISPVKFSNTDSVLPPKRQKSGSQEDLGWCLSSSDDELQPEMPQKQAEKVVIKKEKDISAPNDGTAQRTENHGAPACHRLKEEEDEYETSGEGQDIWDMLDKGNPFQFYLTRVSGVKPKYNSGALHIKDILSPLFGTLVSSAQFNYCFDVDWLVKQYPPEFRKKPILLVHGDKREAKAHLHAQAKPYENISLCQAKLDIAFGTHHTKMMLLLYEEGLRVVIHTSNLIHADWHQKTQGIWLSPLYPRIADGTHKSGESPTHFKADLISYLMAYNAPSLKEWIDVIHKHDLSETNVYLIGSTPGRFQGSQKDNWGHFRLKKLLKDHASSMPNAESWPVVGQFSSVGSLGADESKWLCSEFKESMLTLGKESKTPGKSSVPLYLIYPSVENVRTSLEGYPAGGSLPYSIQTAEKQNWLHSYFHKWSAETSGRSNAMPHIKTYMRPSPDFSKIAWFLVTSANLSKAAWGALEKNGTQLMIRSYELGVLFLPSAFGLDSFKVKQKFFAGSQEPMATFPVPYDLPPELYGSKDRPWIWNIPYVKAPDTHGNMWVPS
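Signal: AlphaScreen proximity between streptavidin donor and anti-FITC acceptor beads on intact substrate. Reaction: Tdp1 1 nM, substrate 15 nM final, 5 min RT after 15 min compound preincubation.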
TDP1 cell CPT – qHTS for Inhibitors of human tyrosyl-DNA phosphodiesterase 1 (TDP1): qHTS in cells in presence of CPT; chicken DT40 Tdp1-/-;hTDP1 cells + 20 nM CPT, ATP luminescence, 48 h; Potency, µM (top dose mostly 46.2 µM), without a hit: at the top dose activity change, negative = growth inhibition, usual class: inhibitors; hit rate 12% among 420,000; AID 686979, 2013; note: nearly all actives have a fitted effect of over 55% in size
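Chicken DT40 Tdp1-/- cells complemented with human TDP1, 400 cells/well, exposed to compounds plus 20 nM camptothecin for at least 48 h at 37 C; viability read as ATP content by CellTiter-Glo luminescence.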
TDP1 cell noCPT – qHTS for Inhibitors of human tyrosyl-DNA phosphodiesterase 1 (TDP1): qHTS in cells in absence of CPT; Potency, µM (doses to about 46.2 µM), for inactives: top-dose activity change, negative = growth inhibition, actives largely listed as inhibitors; hit rate 15% among 420,000; DT40 Tdp1-/- hTDP1 cells, no CPT, ATP luminescence, 48 h; note: nearly all actives have a fitted effect of over 55% in size
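Luminescent ATP content (CellTiter-Glo) served as the growth readout. Knockout chicken DT40 cells expressing human TDP1 were exposed to compounds without camptothecin for a minimum 48 hr at 37 °C.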
RORgamma inh – qHTS for inhibitors of ROR gamma transcriptional activity. Nuclear receptor ROR-gamma (Mus musculus), P51450. Drosophila S2 Gal4-RORgamma UAS-luciferase reporter, 20 h. Potency, µM (highest dose often 53.6 µM), for inactives: top-dose activity change, negative = inhibition, usual class: inhibitors. hit rate 5.4% among 310,000. AID 2551, 2010; note: nearly all actives have a fitted effect of over 60% in size
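ROR gamma transcriptional activity was tracked as Gal4-UAS luciferase output in stably transfected Drosophila Schneider cells, with compound added 1 hr before 700 uM copper sulfate induction and a 20 hr ambient-temperature incubation.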
* marks the source's active call; other numbers are inactive results; ? = inconclusive; / = no result shown; [ ] = remark or other dose. Most compounds without a hit are left out; they make up all but 19% or so of the library. Calls come from the whole dose curve; as a rule, active = well fitted curve in the direction sought with a large enough effect; inconclusive = small, poorly fitted or top-dose-only effect, or another doubt; inactive = no such curve, though single readings can be large; an effect the other way counts as inactive or inconclusive. % is set by controls: 0 for no effect and ±100 for the full control effect; potency is the fitted concentration of half-maximal effect.

SMILES | Gal4-VP16 FLuc | TDP1 block | TDP1 cell CPT | TDP1 cell noCPT | RORgamma inh
CCN(CC)CCNC(=O)c1cc2c(=O)[nH]c3ccc(C)cc3c2s1 | / | 3.8% | 6.2% | -18.9% | /
O=C1NC(Cc2ccccc2)c2nc3ccc(Cl)cc3c(=O)n2-c2ncccc21 (configuration not stated) | / | / | ? | 20.6µM* | /
Cc1cc(=O)[nH]c(N2CCCC2)n1 | 1.6% | 0.0% | 2.0% | -18.5% | -1.9%
CCOc1cc2[nH]c(=O)n(CCCCCC(=O)NC(C)CC)c(=O)c2cc1OCC (configuration not stated) | / | 3.4% | ? | ? | /
COCCCn1c(SCC(=O)c2ccccc2)nc2ccccc2c1=O | 18.2% | 3.6% | ? | 23.1µM* | 27.5%
CCOC(=O)N1CCN(C(=O)CN(c2ccc(Oc3ccccc3)cc2)S(C)(=O)=O)CC1 | 4.3% | 1.0% | -29.3% | -29.9% | -10.2%
CNC(=O)C1CCC(Cn2c(=O)c3sccc3n(CC(=O)Nc3ccc(C)c(C)c3)c2=O)CC1 (configuration not stated) | / | 3.2% | 9.2µM* | 9.2µM* | /
CCOc1cc(C2C(C(=O)OC)=C(C)NC3=C2C(=O)c2ccccc23)cc(Cl)c1O (configuration not stated) | / | / | ? | 18.4µM* | /
CCCCCSc1nc2sc3c(c2c(=O)n1-c1ccc(OC)cc1)CCN(C(C)=O)C3 | / | 9.1% | ? | 25.9µM* | /
CCC[C@@H](CN[C@@H](CNC)C(C)C)NCCCCc1ccccc1 | 0.1% | / | 1.03µM* | 0.82µM* | -19.1%
CCOC(=O)c1cc(C)n(CCc2ccccc2)c1C | 7.3% | 10.9% | -16.4% | -24.1% | 31.5%
COc1ccc(-c2cn(-c3ccc(Br)cc3)c3[n+]2CCS3)cc1 | ? | 2.7% | 8.2µM* | 6.51µM* | 5.9%
CCc1cccc2c1NC(=O)C2(O)N1CCCC(C)C1 (configuration not stated) | 7.2% | / | 13.2% | -18.0% | 13.8%[1.91 µM]
COc1ccc(OC)c(/C=N/NC(=S)NCCc2ccccc2)c1 | 11.2µM* | / | ? | ? | 39.8µM*
CCOc1cc(CNC(=O)c2ccc3c(c2)N(C)C(=O)C2CCCCN32)ccc1OC (configuration not stated) | / | 8.9% | ? | ? | /
CCOc1ccccc1N1CCN(C(=O)CN2C(=O)NC3(CCCC3)C2=O)CC1 | / | -6.4% | -4.1% | -4.9% | /
CC1(C(=O)NCC2CC2)C=CC2(CCCCC2)N1C(=O)c1ccccc1 (configuration not stated) | -12.3% | 5.1% | -12.6% | -7.7% | 13.1%
Cc1ccc(C(=O)CSc2nnc(CNc3ccc(C)cc3C)n2Cc2ccco2)cc1 | 0.6% | 8.4% | 20.6µM* | ? | -11.7%
COc1ccc(CN2C(=O)Cc3c2nc(N)c2c(N)nc(N4CCCCC4)c(C#N)c32)cc1 | -11.3% | 4.4% | / | / | 7.9%
COc1ccc(OC)c(NC(=O)c2cnc(N3CCCCC3)c3ccccc23)c1 | / | 6.6% | 10.3µM* | 8.2µM* | /
Cc1cccc(C)c1OCCCCc1c(C)n[nH]c1C | ? | 4.1% | -22.7% | ? | 17.8µM*
CCOc1ccc(CN(CCO)CCO)cc1[N+](=O)[O-] | -9.4% | 4.0% | -1.4% | -3.5% | -25.9%
CC(C)(C)c1nnc2sc(SCC(=O)N3CCCc4ccccc43)nn2c1=O | -7.3% | 6.1% | ? | 23.1µM* | -1.1%
Cc1cc(C(Br)(Br)Br)nc2ccccc12 | / | / | 2.51µM* | 2.51µM* | /
COc1cc(OC)c(NC(=O)c2cnn(-c3ccccc3)c2-n2cccc2)cc1Cl | / | -2.5% | -2.7% | -22.2% | /
SMILES | Gal4-VP16 FLuc | TDP1 block | TDP1 cell CPT | TDP1 cell noCPT | RORgamma inh
Cc1ccc(Nc2nc3ccccc3c(=O)s2)cc1 | 11.2µM* | 3.7% | -0.5% | -24.5% | 6.31µM*
CCOc1cccc(/C=N/NS(=O)(=O)c2ccc(C)c([N+](=O)[O-])c2)c1O | 3.16µM* | 5.3% | 6.2% | -2.5% | ?
CC(=O)c1ccc(NC(=O)Cn2nc(C)c([N+](=O)[O-])c2C)cc1 | -13.2% | 0.0% | 3.4% | -1.4% | -10.8%
Nc1ncnc2c1ncn2[C@@H]1O[C@H](C(=O)NS(=O)(=O)c2cccc(F)c2)[C@@H](O)[C@H]1O | / | / | 2.5% | 5.8% | /
CCOc1ccc(CN(C)CC(O)COC(c2ccc(OC)cc2)c2ccc(OC)cc2)cc1 (configuration not stated) | ? | / | ? | 18.4µM* | ?
COc1ccc(CCNS(=O)(=O)c2cc3c4c(c2)C(C)C(=O)N4CCC3)cc1OC (configuration not stated) | -0.3% | 2.3% | -7.6% | -2.2% | 12.8%
CCCOc1cccc(C(=O)Nc2cc(-c3ccccc3)no2)c1 | / | -3.7% | 11.6µM* | ? | /
COC(=O)CS(=O)(=O)c1nc2ccccc2nc1N1CCCCC1 | / | -0.9% | 20.6µM* | 13µM* | /
CCCC(=O)Nc1nc2ccc(OC)cc2s1 | ? | 7.2% | 14.6µM* | ? | -38.6%
CCOC(=O)C1=C(CSc2nc(CC)c(C)cc2C#N)OC(N)=C(C#N)C1c1ccc(OC)cc1 (configuration not stated) | 12.2% | 5.1%[56.1 µM] | ? | 16.4µM* | -36.3%
CC1=NN(c2nc(-c3ccccc3)cs2)C(=O)C1 | -24.1% | 13.5% | -19.9% | 2.7% | -33.4%
COc1ccccc1N1CCN(S(=O)(=O)c2cc(C(=O)Nc3ccc(Oc4ccccc4)cc3)ccc2F)CC1 | / | 13.0% | 3.26µM* | 5.8µM* | /
CCCCCCC1(C)NC(=S)N(c2ccccc2)N1 (configuration not stated) | -2.9% | 10.4% | -27.2% | ? | 7.08µM*
COc1ccc(-n2c3nc4ccccc4nc3c3c(=N)oc(C)nc32)cc1 | 2.1% | 2.7% | -13.5% | ? | 14.5%
COC(=O)Nc1nnc(CC(=O)Nc2ccccc2C)s1 | -17.6% | 4.2% | -10.1% | -5.4% | 28.5%
Cc1ccc2c(c1)C(c1ccccc1)N(C(=O)COc1ccc(Cl)cc1Cl)CC(=O)N2 (configuration not stated) | / | 2.9% | 20.6µM* | 20.6µM* | /
COC(=O)c1cc(NC(=O)c2ccccc2)c(=O)oc1/C=C/Nc1ccc(Oc2ccccc2)cc1 | 1.7% | -3.8% | -24.6% | 23.1µM* | ?
c1ccc(CNc2nc3ccccc3[nH]2)cc1 | -20.5% | -1.1% | ? | 18.4µM* | ?
COc1ccc(Cn2c(=O)c3cccnc3n(Cc3cccc(F)c3)c2=O)cc1 | / | 1.0% | ? | ? | /
O=C(COC(=O)c1ccccc1OCC(=O)Nc1ccc(Br)cc1)Nc1ccccc1 | ? | 2.2% | ? | ? | 34.2%
